Assay results reported in publication PMC4336329 (PLoS ONE, 2015).
Screen size: about 310,000 compounds; about 14,000 (4.5%) showed an effect of 50% or more. The effect is printed as a negative number. The entries come from a sample that favours strong results as a whole.

Each compound was assayed against human ether-à-go-go-related gene (hERG) potassium channel (human, UniProt Q12809) (assay: primary screen, population patch clamp on CHO cells stably expressing hERG; higher = less effect of the substance).
human ether-à-go-go-related gene (hERG) potassium channel, sequence (Q12809 whole entry, looked up): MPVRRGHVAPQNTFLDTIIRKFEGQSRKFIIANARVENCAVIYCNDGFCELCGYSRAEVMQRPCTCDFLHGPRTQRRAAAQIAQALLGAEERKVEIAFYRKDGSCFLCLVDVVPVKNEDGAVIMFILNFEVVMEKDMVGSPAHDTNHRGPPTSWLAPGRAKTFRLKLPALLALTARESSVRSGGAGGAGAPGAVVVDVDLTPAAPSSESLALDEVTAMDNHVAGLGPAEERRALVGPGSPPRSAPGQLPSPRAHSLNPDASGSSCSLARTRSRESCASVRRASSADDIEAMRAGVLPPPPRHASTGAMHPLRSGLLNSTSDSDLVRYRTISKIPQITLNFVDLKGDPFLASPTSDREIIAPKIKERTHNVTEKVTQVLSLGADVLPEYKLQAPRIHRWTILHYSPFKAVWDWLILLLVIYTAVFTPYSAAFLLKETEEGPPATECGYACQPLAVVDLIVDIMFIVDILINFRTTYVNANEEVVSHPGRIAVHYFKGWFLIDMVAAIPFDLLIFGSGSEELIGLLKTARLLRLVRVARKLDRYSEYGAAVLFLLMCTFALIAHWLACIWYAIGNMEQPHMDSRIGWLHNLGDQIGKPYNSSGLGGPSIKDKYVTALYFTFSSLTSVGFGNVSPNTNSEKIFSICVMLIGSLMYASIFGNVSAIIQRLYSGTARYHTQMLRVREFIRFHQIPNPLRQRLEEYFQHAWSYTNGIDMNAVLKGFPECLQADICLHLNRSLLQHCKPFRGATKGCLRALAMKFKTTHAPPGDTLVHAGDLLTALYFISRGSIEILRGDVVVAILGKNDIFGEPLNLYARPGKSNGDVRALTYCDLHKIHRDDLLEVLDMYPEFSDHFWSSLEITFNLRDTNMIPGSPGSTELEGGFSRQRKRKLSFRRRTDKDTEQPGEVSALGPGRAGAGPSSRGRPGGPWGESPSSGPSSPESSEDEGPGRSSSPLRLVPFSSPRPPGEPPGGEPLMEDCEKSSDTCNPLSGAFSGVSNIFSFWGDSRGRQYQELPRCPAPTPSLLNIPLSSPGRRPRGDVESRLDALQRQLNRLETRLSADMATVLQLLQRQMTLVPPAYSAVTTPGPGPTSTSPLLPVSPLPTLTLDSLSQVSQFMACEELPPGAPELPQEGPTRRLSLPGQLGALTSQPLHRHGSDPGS
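Also: peak tail current of the secondary pulse compared with the same well before compound.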

Row | SMILES | hERG current change (%, negative = inhibition) at 10uM
1 | O=C(CN1CCN(c2cccc(Cl)c2)CC1)NCc1ccccc1 | -15.5%
2 | Nc1ccc(S(=O)(=O)Nc2nc(-c3ccccc3)cc(-c3ccccc3)n2)cc1 | 21.6%
3 | CC1Cn2c(nc(=O)c3c2NCN(CCc2ccccc2)C3)S1 (stereo not drawn) | 13.5%
4 | CCCCC(=O)NC(=S)Nc1nnn(CCC)n1 | 9.55%
5 | COC(=O)C1=C(C)NC(C)=C(C(=O)O[C@@H]2CCCN(Cc3ccccc3)C2)[C@@H]1c1cccc([N+](=O)[O-])c1.Cl | 9.68%
6 | O=C1c2ccccc2C(=O)N1OCCOCCOCCON1C(=O)c2ccccc2C1=O | -29.2%
7 | O=C(NCCc1ccccc1)C1CCN(S(=O)(=O)c2cccs2)CC1 | -2.14%
8 | CC(C)NC(=S)N1CCN(C/C=C/c2ccccc2)CC1 | -15.5%
9 | CCOC(=O)c1c(C)[nH]c(C(=O)OCC(=O)Nc2ccc(Cl)cn2)c1C | 6.52%
10 | COc1cc(OC)c(NC2=NCCCCC2)cc1Cl | -0.664%
11 | Cc1nc2cc(NC(=O)Nc3cccc4ccccc34)ccc2n1C | 2.53%
12 | OCCCNc1nc(-c2ccccc2)c2cc(Cl)ccc2n1 | 3.04%
13 | Cc1nnc(NC(=O)C2CCCN(S(=O)(=O)Cc3ccccc3)C2)s1 (stereo not drawn) | -2.64%
14 | CCOc1cc(CNCCc2ccc(S(N)(=O)=O)cc2)ccc1OCC(=O)NC(C)(C)C.Cl | 4.8%
15 | Cc1ccc2c(c1)C1CN(C)CCC1N2C(=S)Nc1ccc(OC(F)F)cc1 (stereo not drawn) | -55.1%
16 | Cl.Fc1ccc(CCNCc2ccccc2Cl)cc1 | 1.24%
17 | CC(=O)n1cc([C@H]2C=C(C(=O)Nc3ccccc3)O[C@@H](OCCCCO)C2)c2ccccc21 | -25%
18 | CN(C)C(=O)CSc1nc2ccccc2c(=O)[nH]1 | 22%
19 | CCCc1nc2c([nH]1)c(=O)n(C)c(=O)n2C | 15.8%
20 | CC1CCN(CC(=O)Nc2ccccc2Sc2ccccc2)CC1 | -5.71%
21 | CCn1c(N2CCN(C(=S)NCC(C)C)CC2)nc2ccccc21 | -30.4%

Row | SMILES | hERG current change (%, negative = inhibition) at 10uM
22 | Br.CC(C)(C)C(=O)Cn1c(=N)n(Cc2ccccc2Cl)c2ccccc21 | -49.2%
23 | O=S(=O)(Nc1nc2ccccc2nc1NCC1CCCO1)c1ccccc1 (stereo not drawn) | 2.43%
24 | Nc1c(Cl)cc(C(=O)c2c3ccc(C(F)(F)F)cc3[n+]([O-])n2CCC[NH3+])cc1Cl.[Cl-] | -57.6%
25 | COc1cccc(CNC(=O)CCCn2ncn3c(cc4occc43)c2=O)c1 | -42.9%
26 | O=C(NCCCN1CCOCC1)c1ccc(-c2ccc(Cl)cc2)o1 | -55.1%
27 | O=C(CN1CCN(C(=O)c2ccco2)CC1)NCc1ccc(Cl)cc1 | -64.4%
28 | COc1cccc(OCc2ccc(Cl)cc2)c1C#N | 19.6%
29 | CC(C)NS(=O)(=O)c1cc(F)ccc1CN1C(=O)c2cccnc2C1=O | 10.5%
30 | COc1ccc(C2CC(=O)C(C=NCCO)=C(O)C2)cc1OC (stereo not drawn) | 4.15%
31 | Cc1cc(C(=O)N/N=C/c2ccco2)c2ccccc2n1 | 1.37%
32 | C=Cn1c(C(=O)O)ccc1-c1ccc(CC)cc1 | -5.29%
33 | Cn1cc(/C=C2\SC(=S)N(NC(=O)c3ccccc3)C2=O)c2ccccc21 | 10.6%
34 | NC(=O)c1cc2cc(Br)ccc2oc1=NCc1ccccc1 | 10.4%
35 | COCC(=O)N1CCC(n2nccc2NC(=O)c2ccccc2OC)CC1 | -1.85%
36 | S=C(NCc1cccs1)Nc1ccccc1Cl | 9.58%
37 | Cc1ccc(NC(=O)CSc2nnc(/N=C/N(C)C)s2)cc1 | -7.65%
38 | COc1ccc(OC)c(CN2CCCC(CO)C2)c1 (stereo not drawn) | 0.935%
39 | CCn1c(CNC(=O)COc2ccc(C(C)C)cc2)nnc1SCC(=O)Nc1ccccc1 | -54.2%
40 | COCCNC(=S)N(CCCN(C)C)Cc1cc2cc3c(cc2[nH]c1=O)OCCO3 | 24.9%
41 | COc1ccc(NC(=O)NC2CC3CCCC(C2)N3Cc2ccccc2)cc1 (stereo not drawn) | -50.1%
42 | COc1ccc(N(CC(=O)NC2CCCCC2)C(=O)CCCC(=O)Nc2ccccn2)cc1 | -65.9%

Row | SMILES | hERG current change (%, negative = inhibition) at 10uM
43 | CCOCCCNCc1ccc(OC)c(OC)c1.O=C(O)C(=O)O | 3.24%
44 | CCC(C)(C)NC(=O)C(c1ccccc1)N(Cc1cccs1)C(=O)Cn1nnc2ccccc21 (stereo not drawn) | 7.58%
45 | CCCCc1cc(=O)oc2cc(OC(C)C(=O)NCc3ccccn3)c(Cl)cc12 (stereo not drawn) | -13.6%
46 | COc1ccc(N2CCN(C(=O)c3cc4c(C)nc5ccccc5c4o3)CC2)cc1 | -47%
47 | CCCCn1c(N)c(N(CCC(C)C)C(=O)c2cc(Cl)nc3ccccc23)c(=O)[nH]c1=O | 15.2%
48 | CC(=O)N1CC[n+]2c(-c3ccc([N+](=O)[O-])cc3)csc21.[Br-] | -68.9%
49 | C=CCSc1nc2ccsc2c(=O)n1-c1cccnc1 | -8.97%
50 | Cc1cccc(OCC(=O)N/N=C/c2cc([N+](=O)[O-])ccc2N2CCOCC2)c1 | -9.73%
51 | CCOC(=O)COc1ccc(C(=O)Nc2cccc(Cl)c2C)cc1 | 18.9%
52 | O=[N+]([O-])c1ccc(/C=N/Nc2cc(Cl)nc(-c3ccccc3)n2)cc1 | 2.34%
53 | NC(=O)C1CCN(CC(=O)Nc2cc(Cl)ccc2Oc2ccccc2)CC1 | -67%
54 | CCS(=O)(=O)C1=NSC2=NC(=O)/C(=C\c3ccc(OC(=O)c4ccco4)c(OC)c3)C(=N)N21 | 8.51%
55 | NC(=O)N/N=C/c1ccc(-c2cccc(C(F)(F)F)c2)o1 | -4.87%
56 | CCCC(=O)Nc1nc2nc(C)cc(=O)n2[nH]1 | 1.2%
57 | COCCNC(C(=O)Nc1cc(Cl)cc(Cl)c1)c1ccccc1 (stereo not drawn) | -16.4%
58 | CN1CCN(CCCc2c3c(cc4c2CCC4)CCC3)CC1.Cl | -19.8%
59 | CC(=O)Nc1ccccc1C(=O)N1CCN(Cc2ccccc2)CC1 | 5.02%
60 | CC(=O)c1ccc(N2CCN(C(=O)CCS(=O)(=O)c3ccc4c(c3)CCN4C(C)=O)CC2)cc1 | 3.77%
61 | COc1cc(OC)cc(C(=O)N2CCN(C3CCCCC3)CC2)c1.O=C(O)C(=O)O | -23.4%
62 | O=C(Nc1cc(Sc2ccccn2)cc([N+](=O)[O-])c1)c1ccc([N+](=O)[O-])cc1 | -6.06%
63 | Cc1nc2ncnn2c(N2CCN(S(=O)(=O)c3ccc(Br)cc3)CC2)c1C | -20.7%

Row | SMILES | hERG current change (%, negative = inhibition) at 10uM
64 | CCN(CC)c1cc(C)c2cc(NC(=O)CNC(C)=O)ccc2n1 | -11.3%
65 | COc1ccc(-c2cc(=O)[nH]c(=O)[nH]2)cc1 | -3.74%
66 | O=C(NC1CCCC1)C(c1ccncc1)N(C(=O)c1csnn1)c1cccc(F)c1 (stereo not drawn) | 17.2%
67 | CCc1noc(C)c1C(=O)NC1CC(C)(C)Cc2c1cnn2-c1ccccc1 (stereo not drawn) | 5.9%
68 | COCCCn1c(=N)c(C(=O)NCC2CCCO2)cc2c(=O)n3cccc(C)c3nc21 (stereo not drawn) | -73.1%
69 | CN(C)CCn1c2c(c(SCC(=O)Nc3cccc(C(F)(F)F)c3)nc1=O)CCCC2 | -68.8%
70 | c1ccc(CCCc2nc(-c3ccccn3)no2)cc1 | -7.53%
71 | CC(C)c1ccc(Oc2cccc(C(=O)/C(C#N)=C/N(C)C)c2)cc1 | -14.6%
72 | COc1ccc(NC(=O)NCc2ccncc2)cc1 | 13.8%
73 | CN(C)Cc1nc2c([nH]1)c(=O)n(C)c(=O)n2C | -0.353%
74 | O=C(/C=C/c1cccs1)c1ccc(Br)cc1 | 7.19%
75 | CCn1cc(CCC(=O)NCc2cccc(OC)c2OC)c2ccccc21 | 8.51%
76 | COc1cc(C(C)=O)ccc1OCC(=O)Nc1ccc(Cl)c(S(=O)(=O)N2CCOCC2)c1 | -66.7%
77 | Cc1ccc(S(=O)(=O)CCC(=O)N2CCN(c3ccc([N+](=O)[O-])cc3)CC2)cc1 | -70.8%
78 | O=C1NN(c2ccc(Br)cc2)C(=O)/C1=C\c1ccc(O)cc1O | 30.2%
79 | N#C/C(=C\c1ccc(N2CCOCC2)c([N+](=O)[O-])c1)c1nc2ccccc2[nH]1 | -59.6%
80 | O=c1c2ccccc2nc(-c2ccccc2)n1Cc1ccc(Cl)cc1 | -15.7%
81 | Cc1ccccc1S(=O)(=O)Cc1ccc(C(=O)NCCN2CCCCC2C)o1 (stereo not drawn) | -39.3%
